SMILES strings stand for the structures. Active and inactive are the calls of the source. The call rests on the fitted dose curve; in most records, active means well fitted curve in the direction sought with a large enough effect in the repeat runs; inconclusive means weak or mixed curves; inactive means flat fitted curve, though single readings scatter.

The assay is described as follows: qHTS assay to test for compound auto fluorescence at 590 nm (red) in HepG2 cells (AID 720674). The note with it: HepG2 autofluorescence, red 540/590 nm, 1 h; series mostly up to 46 µM. From the text: U.S. Tox21 Program National Center for Advancing Translational Sciences [NCATS] NIH Chemical Genomics Center [NCGC] U.S. Environmental Protection Agency [EPA] National Institutes of Environmental Health Sciences [NIEHS] National Toxicology Program [NTP] U.S. Food and Drug Administration [FDA] Tox21 Assay Overview: Compound auto fluorescence often interferes with screening of the compound library against various biological targets and signaling pathways. Some of these compounds may have fluorophoric properties. Such properties may interfere with the assay outputs resulting in false positives and/or negatives. To decrease such complications and ensure the compound activities are relevant in terms of biological response, the Tox21 10K compound library was screened for auto fluorescence. From the fluorophores used as reporter signals in our screening assays, the auto fluorescence equivalencies of compounds against three fluorophores have been evaluated: Triamterene, Fluorescein and Rose Bengal sodium for blue, green and red fluorescence, respectively. The fluorescence intensities were measured using Excitation/Emission wavelengths at 405/460nm, 485/535nm and 540/590nm for blue, green and red labels, respectively. This assay includes the red fluorescence data.
Tox21 Assay Protocol Summary: 2,000 HepG2 cells in 5 uL of culture medium (MEM containing 10% FBS) per well were dispensed into black wall/clear bottom 1536-well plates using a Multidrop Combi Dispenser (ThermoFisher Scientific, Waltham, MA). The assay plates were incubated overnight at 37 C to allow cell attachment to the well bottom, followed by the transfer of 23 nL compound or DMSO vehicle by a pintool work station (Kalypsys , San Diego, CA). After the assay plates were incubated for 1 hr at 37 C and 5% CO2, fluorescence intensities in the assay plates were measured by an Envision (PerkinElmer, Shelton, CT) plate reader using three labels for measuring blue, green and red fluorescence at […] 460, 535 and 590 nm respectively.
Turning to `Cc1onc(-c2c(F)cccc2Cl)c1C(=O)N[C@@H]1C(=O)N2[C@@H]1SC(C)(C)[C@@H]2C(=O)O`, the result was inactive. Regarding `CN1CCN(c2ccccc2/C=C2\SCCN(c3ccc(Cl)c(Cl)c3)C2=O)CC1`, the result was inactive. Consider `NCC[C@H](O)C(=O)N[C@@H]1C[C@H](N)[C@@H](O[C@H]2O[C@H](CN)CC[C@H]2N)[C@H](O)[C@H]1O[C@H]1O[C@H](CO)[C@@H](O)[C@H](N)[C@H]1O`, for which the compound was classed as inactive. The result for `NS(=O)(=O)c1cc(Cl)c(Cl)c(S(N)(=O)=O)c1` reads “inactive”. For `CC[C@@]1([C@@H]2O[C@@H]([C@H]3O[C@@](O)(CO)[C@H](C)C[C@@H]3C)C[C@@H]2C)CC[C@H]([C@]2(C)CC[C@]3(C[C@H](O)[C@@H](C)[C@@H]([C@@H](C)[C@@H](OC)[C@H](C)C(=O)O)O3)O2)O1` (stereo in doubt), the compound was classed as inactive.

Take `CCN(CC)CCn1c(=O)c(Cc2ccc(OC)cc2)nc2ccccc21`: the result was inactive. The result for `COC(=O)[C@H]1[C@H]2C[C@H]3c4[nH]c5ccccc5c4CCN3C[C@H]2CC[C@@H]1O` reads “inactive”; that for `C[C@@H]1C(=O)NC2=Nc3cccc(Cl)c3CN21`, “inactive”. To `CNCC(=O)N[C@@H](CCCN=C(N)N)C(=O)N[C@H](C(=O)N[C@@H](Cc1ccc(O)cc1)C(=O)N[C@H](C(=O)N[C@@H](Cc1cnc[nH]1)C(=O)N1CCC[C@H]1C(=O)N[C@@H](C)C(=O)O)C(C)C)C(C)C` belongs “inactive”; to `CCCCCCCCCCCCCCCCCCNC(=O)OC1CCN(C(=O)OC[C@H](COC(=O)N(Cc2cccc[n+]2CC)C(=O)c2ccccc2OC)OC)CC1`, “inactive”; to `CCC(=O)OC(OP(=O)(CCCCc1ccccc1)CC(=O)N1C[C@H](C2CCCCC2)C[C@H]1C(=O)O)C(C)C` (stereo not given in full), “inactive”.

On to `O=[N+]([O-])c1ccc(O)c2ncccc12`, for which the outcome was inactive. The result for `CN(Cc1ccccc1)Cc1ccccc1` reads “inactive”; that for `NC(=O)c1cc[n+](CC2=C(C(=O)O)N3C(=O)[C@@H](NC(=O)C(c4ccccc4)S(=O)(=O)[O-])[C@H]3SC2)cc1` (stereo not given in full), “inactive”. Turning to `O=C(CCCCCCCCc1cccnc1)N1CCC(C=C(c2ccccc2)c2ccccc2)CC1`, the outcome was inactive. On to `O=C(O)[C@@H]1C[C@H](CP(=O)(O)O)CCN1`, for which the outcome was inactive.

With `COc1cc2c(c(OC)c1OC)-c1c(cc3c(c1OC)OCO3)C[C@@H](C)[C@](C)(O)C2`, the call was inactive. The result for `CCCCC/C=C\C=C\C(=O)OCC` reads “inactive”; that for `OCl`, “inactive”; that for `NC(=O)CC[C@@H]1NC(=O)[C@H](Cc2ccccc2)NC(=O)[C@H](Cc2ccc(O)cc2)NC(=O)[C@@H](N)CSSC[C@@H](C(=O)N2CCC[C@H]2C(=O)N[C@@H](CCCN=C(N)N)C(=O)NCC(N)=O)NC(=O)[C@H](CC(N)=O)NC1=O`, “inactive”. The result for `CN[C@@H]1[C@@H](O[C@H]2O[C@H](CO)[C@@H](N)[C@H](O)[C@H]2O)O[C@H]2C[C@@H](N)[C@@H](O[C@H]3[C@H](O)[C@@H](O)[C@H](N)C[C@@H]3N)O[C@@H]2[C@@H]1O` reads “inactive”; that for `CO/N=C(\C(=O)N[C@@H]1C(=O)N2C(C(=O)[O-])=C(C[n+]3cccc4c3CCC4)CS[C@H]12)c1csc(N)n1`, “inactive”.

Regarding `O=C(O)c1cc(O)c2c(c1)[C@H]([C@H]1c3cc(C(=O)O)cc(O)c3C(=O)c3c(O[C@@H]4O[C@H](CO)[C@@H](O)[C@H](O)[C@H]4O)cccc31)c1cccc(O[C@@H]3O[C@H](CO)[C@@H](O)[C@H](O)[C@H]3O)c1C2=O`, the outcome was inactive. To `CCCC(=O)c1cc(O)c(O)cc1O` belongs “inactive”; to `CS(=O)(=O)c1ccc([C@@H](O)[C@@H](COC(=O)CN)NC(=O)C(Cl)Cl)cc1`, “inactive”. The result for `C[Se]CC[C@H](N)C(=O)O` reads “inactive”; that for `C[S+](C)CCC(N)C(=O)O` (stereo not given), “inactive”.

On to `C/C(=C\C(=O)OCCCCCCCCC(=O)O)C[C@@H]1OC[C@H](C[C@@H]2O[C@H]2[C@@H](C)[C@H](C)O)[C@@H](O)[C@H]1O`, for which the compound was classed as inactive. To `CN(C/C=C/c1ccccc1)Cc1cccc2ccccc12` belongs “inactive”.

Take `CN(C[C@@H](CC[N+]12CCC(C3CCCCC3)(CC1)CC2)c1ccc(Cl)c(Cl)c1)C(=O)c1cc(C(F)(F)F)cc(C(F)(F)F)c1`: the call was inactive. To `CC[C@H]1OC(=O)C[C@@H](O)[C@H](C)[C@@H](O[C@@H]2O[C@H](C)[C@@H](O)[C@H](N(C)C)[C@H]2O)[C@@H](CCN2C[C@H](C)C[C@H](C)C2)C[C@@H](C)C(=O)/C=C/C(C)=C/[C@@H]1CO[C@@H]1O[C@H](C)[C@@H](O)[C@@H](OC)[C@H]1OC` belongs “inactive”. To `FC(F)(F)C(F)(F)C(F)(F)C(F)(F)C(F)(F)F` belongs “inactive”; to `NC(N)=NCCCCN=C(N)N`, “inactive”. In the case of `CO[C@H]1C[C@H](O[C@H]2[C@H](C)[C@@H](O[C@@H]3O[C@H](C)C[C@H](N(C)C)[C@H]3O)[C@@H](C)C[C@]3(CO3)C(=O)[C@H](C)[C@@H](O)[C@@H](C)[C@@H](C)OC(=O)[C@@H]2C)O[C@@H](C)[C@@H]1O`, the call was inactive. For `Nc1cc(Cl)c(NC2=NCCN2)c(Cl)c1`, the compound was called inactive. To `SC1CCCCC1` belongs “inactive”. For the compound `O=C1C2CC3CC1CC(O)(C3)C2`, the compound was called inactive. Regarding `CO/N=C(\C(=O)N[C@@H]1C(=O)N2C(C(=O)O)=C(COC(C)=O)CS[C@H]12)c1csc(N)n1` (stereo in doubt), the compound was called inactive. The result for `COc1ccc2ccccc2c1` reads “inactive”; that for `NCCCC[C@H](NC(=O)[C@@H]1CCCN1C(=O)[C@@H]1CSSC[C@H](N)C(=O)N[C@@H](Cc2ccc(O)cc2)C(=O)N[C@@H](Cc2ccccc2)C(=O)N[C@@H](CCC(N)=O)C(=O)N[C@@H](CC(N)=O)C(=O)N1)C(=O)NCC(N)=O`, “inactive”.

Source of the values: PubChem BioAssay (Tox21).
